# The list is not random: actives were taken first. Their share in the collection is about 10%.
# Gal4-VP16 FLuc – Gal4-VP16 reporter inhibition counter-screen; Drosophila S2 Gal4-VP16 UAS-luciferase, luminescence, 20 h; Potency, µM (highest dose often 53.6 µM), without a hit: at the top dose activity, negative = inhibition, actives largely listed as inhibitors; hit rate 3.5% among 310,000; AID 2546;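 note: Gal4-VP16 expression switched on by copper sulfate through the metallothionein promoter; % is set by controls: 0 for no effect and ±100 for the full control effect; nearly all actives have a fitted effect of over 50% in size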
# ELG1 repair inh – ELG1-dependent DNA repair inhibition; HEK293T ELG1-luciferase reporter, luminescence, 16 h; DNA damage induced by 5-fluorouridine; Potency, µM (titrated, usually from 46.1 µM), for inactives: top-dose activity change, negative = inhibition, most hits filed as inhibitors; hit rate 2.3% among 330,000; note: % is set by controls: 0 for no effect and ±100 for the full control effect; nearly all actives have a fitted effect of over 55% in size
#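 Step one: seed 2,000 cells per well. Step two: pin-transfer compound or DMSO alongside 5-fluorouridine. Step three: incubate 16 hr, 37 °C, 5% CO2. Step four: add ONE-Glo, wait 30 min, read luminescence.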
# RORgamma inh – ROR gamma (mouse) transcription inhibition; P51450; Drosophila S2 Gal4-RORgamma UAS-luciferase reporter, 20 h; Potency, µM (highest dose often 53.6 µM), for the others: at the highest dose activity change, negative = inhibition, usual class: inhibitors; hit rate 5.4% among 310,000; AID 2551; note: % is set by controls: 0 for no effect and ±100 for the full control effect; nearly all actives have a fitted effect of over 60% in size
# Target sequence (P51450 whole entry, looked up, the tested form may be a part): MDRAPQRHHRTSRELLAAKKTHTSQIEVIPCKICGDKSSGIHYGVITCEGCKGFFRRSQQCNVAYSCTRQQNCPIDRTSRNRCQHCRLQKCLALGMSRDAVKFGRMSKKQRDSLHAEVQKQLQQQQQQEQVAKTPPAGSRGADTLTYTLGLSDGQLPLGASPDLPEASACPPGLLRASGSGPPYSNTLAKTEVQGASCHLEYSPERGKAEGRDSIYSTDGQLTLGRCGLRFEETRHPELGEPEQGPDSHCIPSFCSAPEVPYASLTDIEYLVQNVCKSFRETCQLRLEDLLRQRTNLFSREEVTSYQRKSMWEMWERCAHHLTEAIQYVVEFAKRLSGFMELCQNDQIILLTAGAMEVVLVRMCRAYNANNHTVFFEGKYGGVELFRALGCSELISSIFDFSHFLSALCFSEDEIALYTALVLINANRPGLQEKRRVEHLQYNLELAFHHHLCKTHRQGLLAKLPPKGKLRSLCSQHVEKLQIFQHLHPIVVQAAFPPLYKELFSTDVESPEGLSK
#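 Luciferase reporter read in Schneider cells carrying Gal4-RORγ (mouse) and UAS-Photinus luciferase; cells given compound 1 h before 700 uM copper sulfate induction, then incubated 20 h at ambient temperature.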
# MCF10A rerep – DNA re-replication induction in MCF 10a cells; MCF 10A DNA re-replication, Hoechst nuclear intensity, 48 h; Potency, µM (top dose mostly 46.1 µM), without a hit: at the highest dose activity, positive = re-replication, most hits filed as activators; hit rate 2.9% among 350,000; AID 624296; note: % of control where 0% means no effect; nearly all actives have a fitted effect of over 50% in size
# SW480 rereplic – induces DNA re-replication in SW480 colon adenocarcinoma cells | hit rate 1.8% among 340,000 | SW480 DNA re-replication, Hoechst DNA content imaging, 48 h | AID 624297 | Potency, µM (top dose mostly 46.1 µM), inactives show top-dose re-replication activation, actives largely listed as activators; note: % of control where 0% means no effect; nearly all actives have a fitted effect of over 55% in size
#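 Image-based DNA-content assay: after two days of treatment, nuclei were labelled with the DNA dye Hoechst and imaged, and hits were compounds raising the count of nuclei showing high fluorescence intensity.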
# * = called active by the depositor; ? = inconclusive; nt = no result shown; [ ] = dose if it differs, or a comment. Calls come from the whole dose curve; as a rule, active = well fitted curve in the direction sought with a large enough effect; inconclusive = small, poorly fitted or top-dose-only effect, or another doubt; inactive = no such curve, though single readings can be large; an effect the other way counts as inactive or inconclusive. Potency is the fitted concentration of half-maximal effect.
SMILES,Gal4-VP16 FLuc,ELG1 repair inh,RORgamma inh,MCF10A rerep,SW480 rereplic
NNC(=O)c1sccc1OCc1ccc(F)cc1,-2.0%,11.1%,13.4%,-8.9%,-8.4%
Cc1ccc(Cl)cc1NC(=S)N/N=C/c1cccc2ccccc12,2.51µM*,?,0.794µM*,8.2µM*,8.2µM*
CC(C)C(C)(C#N)NC(=O)CSc1nc2scc(-c3ccc(F)cc3)c2c(=O)n1Cc1ccccc1 (stereo not given),?,?,17.8µM*,3.0%,1.1%
O=C(COC(=O)CCCN1C(=O)c2cccc3cccc(c23)C1=O)Nc1cccc(C(F)(F)F)c1,-4.9%,14.5%,22.1%,4.4%,-6.2%
S=C(NCCCN1CCOCC1)NCCCN1CCOCC1,-14.7%,-6.0%,-14.9%,-2.6%,3.0%
CN(C)S(=O)(=O)Oc1ccsc1C(=O)Nc1ccc(Cl)cc1,25.1µM*,-2.3%,-41.2%,7.5%,10.6%
COc1ccc(C(=O)C(CN2CCOCC2)c2ccccc2)cc1F (stereo not given),11.2µM*,?,11.2µM*,11.6µM*,?
COc1cccc(N=c2oc3cc(O)ccc3cc2C(=O)NCC2CCCO2)c1 (stereo not given),-24.3%,4.11µM*,22.0%,?,5.3%
S=C(Nc1ccccc1Oc1ccccc1)Nc1cccc(Cl)c1Cl,?,8.6%,12.6µM*,?,-41.1%
C/C(=N\Nc1nc2ccccc2[nH]1)c1ccc2c(c1)OCCO2,?,?,7.08µM*,12.5%,10.7%
c1ccc2c(c1)[nH]c1c(N3CCC4(CC3)OCCO4)ncnc12,?,20.6µM*,29.0%,?,17.5%
CSc1ccccc1C(=O)NCCOc1cccc(C)c1,18.8%,?,30.8%,16.4%,13.5%
CN1CCN(CCCNC(=O)c2cc3c(-c4ccc(Cl)cc4)nn(C)c3s2)CC1,-21.0%,?,1.4%,?,12.3%
CC(=O)Nc1ccc(S(=O)(=O)N2CCC(C(=O)c3ccc(Cl)cc3)CC2)cc1,1.6%,18.3µM*,17.4%,?,-5.5%
COc1ccc(-c2nc(C)ncc2N=Nc2ccccc2)cc1,10.1%,-5.2%,13.3%,?,1.9%
C[C@]12c3[nH]c4ccc(Cl)cc4c3CCN1C(=O)[C@@H](CC(=O)NCCc1ccccn1)C[C@@H]2C(=O)N1CCCCC1,nt,7.3µM*,nt,?,-6.4%
COc1ccc(-n2c(-c3cnccn3)n[nH]c2=S)cc1,-10.2%,13.3%,?,1.2%,-0.4%
Cc1nc(SCC(=O)NC(C)c2ccccc2)c2oc3ccccc3c2n1 (stereo not given),0.7%,0.0%,-17.6%,?,0.8%
COc1cc(NC(=O)CSc2nnnn2C2CCCC2)cc(OC)c1,-10.2%,-1.1%,-0.8%,7.2%,-1.4%
CC(=O)c1ccccc1Oc1ncnc(N)c1[N+](=O)[O-],9.3%,5.2%,-18.3%,-4.9%,-10.4%
Cc1cccc(-c2nsc(SCC(=O)N3CCCC3)n2)c1,?,?,7.08µM*,6.1%,-4.5%
O=C(Nc1nncs1)c1cc2c(s1)CCC2,-16.6%,?,?,-3.6%,-1.4%
Cc1n[nH]c(C)c1N1C(=O)c2cccc3c(N4CCCCCC4)ccc(c23)C1=O,?,?,-1.8%,?,16.0%
O=C(CN1C(=O)c2ccccc2S1(=O)=O)c1ccc(F)c(F)c1,11.2µM*,29.7%,10µM*,0.0%,-7.0%
CCN(CC)c1ccc(/C=N/NC(=O)CNC(=O)C2COc3ccccc3O2)c(O)c1 (stereo not given),2.82µM*,?,2.82µM*,6.51µM*,6.51µM*
SMILES,Gal4-VP16 FLuc,ELG1 repair inh,RORgamma inh,MCF10A rerep,SW480 rereplic
Nc1cccc(-c2nc3ccccc3s2)c1,-28.7%,?,?,-8.7%,-1.5%
O=C(Nc1cccc(NC(=O)c2ccco2)c1)c1cccc(Br)c1,-0.8%,-5.4%,19.2%,7.1%,-7.6%
C=CCc1c(C)[nH]c2c(OC)cccc2c1=S,?,-17.7%,11.2µM*,0.2%,-97.4%
O=C(Nc1ccon1)c1ccc(S(=O)(=O)N2CCOCC2)cc1,-1.3%,1.1%,21.9%,-2.6%,?
CC(C)(C)c1ccc(C(=O)N/C(N)=N/c2nc3ccccc3o2)cc1,0.4%,-16.3%,1.0%,1.0%,-5.6%
S=C(NCc1ccccn1)Nc1ccc(Cl)cc1,?,18.4%,7.94µM*,?,-5.4%
CC(C)(CNCc1ccccc1)NS(=O)(=O)c1ccc(Cl)cc1,nt,0.2%,nt,1.0%,-0.4%
COc1ccc(OC)c(CN2CCN(C(=O)c3ccc(NS(=O)(=O)c4cccc([N+](=O)[O-])c4)cc3)CC2)c1,nt,?,nt,18.8%,6.7%
Cc1nc(SCc2nc3c(O)cccc3[nH]2)c2oc3ccccc3c2n1,nt,-17.8%,nt,28.0%,1.0%
COc1ccnc(N2CCN(c3ccc(Cl)cc3)CC2)c1C#N,-7.7%,-11.5%,18.1%,-2.4%,-4.2%
CC1(C)CC(=O)C(C(C2=C(O)CC(C)(C)CC2=O)c2ccc(Br)s2)C(=O)C1 (stereo not given),10µM*,13.6%,?,13µM*,?
O=C(Nc1cccc(-c2nn[nH]n2)c1)c1cccs1,10µM*,?,7.94µM*,3.8%,-2.9%
COc1cccc(/C=C2\SC(=S)N(N3C(=O)CCCC3=O)C2=O)c1,3.1%,?,1.3%,?,5.1%
CC(C)CC(NC(=O)c1cccs1)c1nnc(SCc2ccc(Cl)c(Cl)c2)n1C (stereo not given),-17.2%,?,16.4%,18.4µM*,12.0%
CC(C)=C(NC(=O)c1ccccc1)C(=O)NC(Cc1ccccc1)C(=O)O (stereo not given),-1.2%,?,1.5%,8.6%,3.1%
Cc1ccc(Nc2nc(/N=C/N(C)C)n[nH]2)cc1C,-10.4%,?,5.2%,0.9%,-6.5%
O=C(NC(=S)Nc1ccc(S(=O)(=O)N2CCCCC2)cc1)c1ccc(Cl)cc1,-1.2%,2.4%,-0.2%,15.1%,-0.6%
COc1cccc(NC(=O)CN(C)C(=O)c2cc(-c3cccc(Br)c3)nc3ccccc23)c1,nt,?,nt,13µM*,?
COc1ncc2nc(C)c(=O)n(Cc3ccc(F)cc3)c2n1,13.6%,nt,27.9%,nt,nt
COCCn1c(SCC(=O)Nc2sccc2C(N)=O)nc2cc(Cl)ccc2c1=O,?,23.1µM*,-20.5%,26.1%,15.5%
O=C(Nc1nc(N2C(=O)c3ccccc3C2=O)n(-c2ccccc2)n1)c1ccccc1,4.6%,?,-42.3%,-41.8%,-2.3%
CN(C)C1=NCCN1CCCC1CCCCC1,nt,1.9%,nt,?,23.1µM*
S=C(c1ccc2c(c1)OCO2)N1CCN(c2cccc(Cl)c2)CC1,nt,nt,nt,1.46µM*,5.17µM*
Cc1cccc(NC(=O)CCCNC(=O)c2ccc(Cl)cc2)n1,-13.2%,5.9%,-14.6%,?,-30.2%
O=S(=O)(Nc1c(F)cccc1F)c1ccc(Cl)nc1,nt,?,nt,-16.9%,0.92µM*
COCCNc1oc(/C=C/c2ccc(F)cc2)nc1S(=O)(=O)c1ccccc1,-5.8%,8.7%,1.6%,?,?
COc1ccccc1NCC(=O)N/N=C/c1c(O)ccc2ccccc12,2.82µM*,?,0.891µM*,?,3.26µM*

# Source: PubChem (National Center for Advancing Translational Sciences (NCATS))
